Some test systems named below: RPMI-8226 leukemia; OVCAR-8 ovarian; OVCAR-5 ovarian; OVCAR-4 ovarian; SK-OV-3 ovarian; IGROV1 ovarian; OVCAR-3 ovarian; HS 578T breast; NCI/ADR-RES ovarian; T-47D breast; BT-549 breast; MDA-MB-435 melanoma; SW-620 colon; MCF7 breast; HCT-116 colon; HCC-2998 colon; KM12 colon.
Holding throughout (assay): NCI-60 one-dose screen, 48 h (100 = growth as untreated, 0 = no growth, -100 = all killed)
Conditions in all cases: 10 µM

This is part of a sample that, as a whole, favours compounds with a hit. Of some 83,000 tested, about 20% had one in any assay.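 Cell lines were cultured in 96-well plates, exposed to a single compound concentration, and assessed for percent growth 48 hours later.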 Values without a mark were called inactive. The source made the active and inactive calls. The calls were made as follows: active = growth percent below 10; inactive = the rest.

As to `CN(C)c1ccc(/C=C/C=N/NC(=O)c2cc(O)c(O)c(O)c2)cc1`, the growth in the assay on RPMI-8226 leukemia is 99.9%; in the assay with OVCAR-8 ovarian, 89.3%; with OVCAR-5 ovarian, 102%; in the assay on OVCAR-4 ovarian, 67.8%; in the assay on SK-OV-3 ovarian it was 99.3%; in the assay with IGROV1 ovarian, 100%. Moreover, the growth with OVCAR-3 ovarian is 90.9%; with HS 578T breast, 100%; in the assay on NCI/ADR-RES ovarian, 102%; in the assay with T-47D breast, 25.3%; with BT-549 breast, 89.7%; in the assay on MDA-MB-435 melanoma it was 96.7%. For the same molecule, the growth was 43.4% in the assay with SW-620 colon; 87.8% in the assay on MCF7 breast; 52.7% with HCT-116 colon; 109% with HCC-2998 colon; 104% with KM12 colon.

For `O=c1cc(-c2ccccc2)[nH]n1-c1nc2ccccc2[nH]1`, the growth in the assay with RPMI-8226 leukemia was 40.2%; in the assay with OVCAR-8 ovarian, 35%; in the assay on OVCAR-5 ovarian, 98.6%; in the assay with OVCAR-4 ovarian it was 25.3%; in the assay with SK-OV-3 ovarian, 75.7%; with IGROV1 ovarian, 38.9%. Moreover, the growth in the assay on OVCAR-3 ovarian is 60.9%; with HS 578T breast it was 69.5%; in the assay with NCI/ADR-RES ovarian it was 29.1%; in the assay with T-47D breast, 62%; in the assay on BT-549 breast, 75.8%; in the assay on MDA-MB-435 melanoma it was 51.1%. The growth with SW-620 colon was 31.6%; in the assay on MCF7 breast, 42.7%; in the assay on HCT-116 colon, 32.1%; in the assay with HCC-2998 colon it was 59.3%; in the assay on KM12 colon it was 38%.

For `S=C1SCC(c2ccccc2)S1` (stereo not drawn), the growth in the assay on RPMI-8226 leukemia was 102%; with OVCAR-8 ovarian, 103%; in the assay with OVCAR-5 ovarian, 106%; with OVCAR-4 ovarian, 93.8%; with SK-OV-3 ovarian, 104%; with IGROV1 ovarian it was 114%. The growth was 121% in the assay on OVCAR-3 ovarian; 143% with HS 578T breast; 112% in the assay on NCI/ADR-RES ovarian; 99.6% with T-47D breast; 109% in the assay with BT-549 breast; 102% in the assay with MDA-MB-435 melanoma. The growth was 111% with SW-620 colon; 99.4% with MCF7 breast; 107% with HCT-116 colon; 114% in the assay on HCC-2998 colon; 117% in the assay on KM12 colon.

`CN(C)Cc1cn(-c2ncc(-c3ccc(C(F)(F)F)cc3)c(NC3CCCCCC3)n2)nn1`: the growth is 60.4% in the assay on RPMI-8226 leukemia; 83.1% in the assay with OVCAR-8 ovarian; 110% in the assay with OVCAR-5 ovarian; 79.9% in the assay with OVCAR-4 ovarian; 86.5% in the assay with SK-OV-3 ovarian; 71.3% with IGROV1 ovarian. In addition, the growth in the assay with OVCAR-3 ovarian is 86%; in the assay with HS 578T breast, 93.6%; in the assay on NCI/ADR-RES ovarian, 91.9%; in the assay with T-47D breast it was 81.7%; with BT-549 breast, 94.6%; in the assay on MDA-MB-435 melanoma, 95.2%. In addition, the growth in the assay on SW-620 colon was 99.4%; in the assay on MCF7 breast, 70.3%; in the assay on HCT-116 colon, 66.3%; in the assay with HCC-2998 colon, 94.8%; in the assay with KM12 colon, 86.3%.

As for `COc1ccc(-c2nn(-c3cccc(NC(=O)Nc4cccc(C(F)(F)F)c4)c3)cc2-c2ccncc2)cc1Cl`, the growth is -11% (active) in the assay on RPMI-8226 leukemia; -4.63% (active) in the assay on OVCAR-8 ovarian; 56.1% in the assay on OVCAR-5 ovarian; 18.1% with OVCAR-4 ovarian; 20.4% with SK-OV-3 ovarian; 14.5% in the assay on IGROV1 ovarian. The growth is 3.89% (active) with OVCAR-3 ovarian; 32.5% in the assay on HS 578T breast; 0.659% (active) with NCI/ADR-RES ovarian; -6.95% (active) with T-47D breast; 8.32% (active) with BT-549 breast; -35.8% (active) in the assay on MDA-MB-435 melanoma. For the same molecule, the growth was 17.4% in the assay on SW-620 colon; 5.79% (active) in the assay with MCF7 breast; 9.6% (active) in the assay on HCT-116 colon; 30.5% in the assay on HCC-2998 colon; 0.879% (active) in the assay with KM12 colon.

Regarding `Cc1nc2oc3ccccc3c(=O)c2cc1C(=O)NCc1ccccc1`, the growth in the assay with RPMI-8226 leukemia is 80.4%; in the assay with OVCAR-8 ovarian, 90.4%; with OVCAR-5 ovarian, 81.8%; in the assay with OVCAR-4 ovarian, 67.9%; with SK-OV-3 ovarian, 110%; in the assay with IGROV1 ovarian, 102%. Also, the growth with OVCAR-3 ovarian is 93.3%; with HS 578T breast, 105%; in the assay on NCI/ADR-RES ovarian it was 55.4%; in the assay with T-47D breast, 53.9%; in the assay on BT-549 breast it was 88%; in the assay with MDA-MB-435 melanoma it was 65.3%. In addition, the growth in the assay on SW-620 colon is 72.4%; in the assay on MCF7 breast it was 43.8%; in the assay with HCT-116 colon, 59.8%; in the assay with HCC-2998 colon, 37.9%; in the assay with KM12 colon, 31.3%.

Turning to `Clc1ccc(Nc2ccnc(NCCNc3ccnc4cc(Cl)ccc34)n2)cc1`, the growth was -48.9% (active) in the assay on RPMI-8226 leukemia; 16.9% in the assay on OVCAR-8 ovarian; 61.4% in the assay with OVCAR-5 ovarian; 24.9% in the assay on OVCAR-4 ovarian; 60% in the assay with SK-OV-3 ovarian; -8.25% (active) with IGROV1 ovarian. The growth with OVCAR-3 ovarian was 57.8%; with HS 578T breast, -25% (active); with NCI/ADR-RES ovarian, 44.8%; in the assay on T-47D breast, -60.2% (active); in the assay with BT-549 breast, 40.8%; with MDA-MB-435 melanoma, -90% (active). For the same molecule, the growth in the assay on SW-620 colon was -10.5% (active); with MCF7 breast it was -74.6% (active); with HCT-116 colon, -71.3% (active); in the assay with HCC-2998 colon it was -89% (active); in the assay with KM12 colon it was 33.7%.

Consider `CN(Cc1ccccc1)Cc1ccc([N+](=O)[O-])cc1I`, for which the growth in the assay with RPMI-8226 leukemia was 91.9%; in the assay on OVCAR-8 ovarian, 102%; in the assay with OVCAR-5 ovarian, 93.7%; with OVCAR-4 ovarian it was 91%; in the assay with SK-OV-3 ovarian, 94.9%; with IGROV1 ovarian it was 92.5%. In addition, the growth in the assay with OVCAR-3 ovarian is 98.9%; in the assay on HS 578T breast it was 95.4%; in the assay on NCI/ADR-RES ovarian, 103%; with T-47D breast, 93.9%; in the assay on BT-549 breast it was 87.7%; with MDA-MB-435 melanoma, 102%. Also, the growth in the assay with SW-620 colon was 89%; in the assay with MCF7 breast, 91.6%; with HCT-116 colon, 84%; with HCC-2998 colon, 106%; with KM12 colon it was 93.2%.

Turning to `CC1(C)CCC(=NNC(N)=S)CC1`, the growth is 103% in the assay with RPMI-8226 leukemia; 100% in the assay with OVCAR-8 ovarian; 109% in the assay on OVCAR-5 ovarian; 112% with OVCAR-4 ovarian; 117% with SK-OV-3 ovarian; 116% in the assay with IGROV1 ovarian. The growth in the assay on OVCAR-3 ovarian is 112%; in the assay with HS 578T breast, 103%; in the assay on NCI/ADR-RES ovarian, 105%; in the assay on T-47D breast it was 95.2%; in the assay on BT-549 breast it was 125%; in the assay on MDA-MB-435 melanoma it was 111%. The growth is 105% in the assay with SW-620 colon; 99.4% in the assay with MCF7 breast; 94.6% in the assay on HCT-116 colon; 101% in the assay on HCC-2998 colon; 105% in the assay with KM12 colon.

Values taken from PubChem BioAssay (NCI).
